Common to all, as to experiment: DAPPL (digital affinity profiling via proximity ligation, sequencing); 10 mM Tris-HCl pH 7.5, 50 mM NaCl, 1 mM DTT, 4% glycerol, room temperature, 30 min; GST-TFs on glutathione beads, 16-mer random dsDNA library, 0.1% formaldehyde crosslink after washing; high values mean tight binding
Holding throughout (settings): protein: recombinant; tags: N-terminal GST; dsDNA, one strand shown

The target in one assay is T1, ELK4 (Homo sapiens, UniProt P28324-2 1-405).
T1 sequence: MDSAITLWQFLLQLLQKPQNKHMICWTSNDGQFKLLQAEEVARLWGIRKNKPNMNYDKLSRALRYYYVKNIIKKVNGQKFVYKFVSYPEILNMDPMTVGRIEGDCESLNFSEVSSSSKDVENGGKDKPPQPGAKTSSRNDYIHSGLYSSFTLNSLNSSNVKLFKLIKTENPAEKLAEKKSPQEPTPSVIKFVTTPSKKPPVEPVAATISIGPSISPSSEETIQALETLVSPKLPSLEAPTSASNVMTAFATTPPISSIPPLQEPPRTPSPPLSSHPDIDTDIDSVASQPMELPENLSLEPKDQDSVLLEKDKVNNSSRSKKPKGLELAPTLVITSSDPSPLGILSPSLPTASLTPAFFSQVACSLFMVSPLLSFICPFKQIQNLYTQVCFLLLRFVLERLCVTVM
Summed up: (§1)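 A tag-only sample was pooled with DNA-barcoded human transcription factors that had been expressed in yeast as GST fusions and captured on glutathione beads. The pools were incubated for 30 min at room temperature with 200 nmole of a random double-stranded 16-mer DNA library in Tris/NaCl/DTT/glycerol buffer, then washed, crosslinked with 0.1% formaldehyde, proximity-ligated (BsaI/T4 ligase, 1 h, 37 °C), PCR-amplified and sequenced on an Illumina NextSeq500. Binding signal is each hexamer's read frequency for a factor divided by its frequency for the tag-only sample.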

The next assay deals with T2, ELF3 (Homo sapiens, UniProt P78545 1-371).
T2 sequence: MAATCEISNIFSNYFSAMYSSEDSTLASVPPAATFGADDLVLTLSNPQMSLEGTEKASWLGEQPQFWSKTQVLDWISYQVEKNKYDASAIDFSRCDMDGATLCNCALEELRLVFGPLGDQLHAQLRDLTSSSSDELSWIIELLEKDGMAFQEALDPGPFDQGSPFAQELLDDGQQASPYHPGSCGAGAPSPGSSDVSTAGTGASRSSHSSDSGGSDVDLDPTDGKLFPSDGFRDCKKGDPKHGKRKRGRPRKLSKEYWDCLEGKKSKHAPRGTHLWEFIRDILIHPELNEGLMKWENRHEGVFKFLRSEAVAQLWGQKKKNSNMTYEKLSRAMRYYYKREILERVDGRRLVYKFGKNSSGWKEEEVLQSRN
An outline of the steps: as §1

Another assay addresses ETV1 (Homo sapiens, UniProt P50549 1-477). Summed up: as §1
In the next assay the target is T3, ERF (Homo sapiens, UniProt P50548 1-548).
T3 sequence: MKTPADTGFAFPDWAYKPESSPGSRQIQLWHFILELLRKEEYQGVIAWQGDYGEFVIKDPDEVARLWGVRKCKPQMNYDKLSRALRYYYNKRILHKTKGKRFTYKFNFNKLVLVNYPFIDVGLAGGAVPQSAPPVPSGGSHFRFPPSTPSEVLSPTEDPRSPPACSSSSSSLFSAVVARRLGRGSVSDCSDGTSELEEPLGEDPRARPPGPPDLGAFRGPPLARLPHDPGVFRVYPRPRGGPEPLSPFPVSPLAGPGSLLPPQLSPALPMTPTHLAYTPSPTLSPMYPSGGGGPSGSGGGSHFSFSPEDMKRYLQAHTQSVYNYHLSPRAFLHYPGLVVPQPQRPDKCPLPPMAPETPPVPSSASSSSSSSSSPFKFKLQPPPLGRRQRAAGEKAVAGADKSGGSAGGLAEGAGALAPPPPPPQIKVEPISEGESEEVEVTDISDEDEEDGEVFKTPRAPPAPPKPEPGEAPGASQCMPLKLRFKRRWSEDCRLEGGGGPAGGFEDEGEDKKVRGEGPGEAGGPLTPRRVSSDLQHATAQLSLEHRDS
An outline of the steps:
as §1

The next assay addresses T4, ETV3L (Homo sapiens, UniProt Q6ZN32 1-361).
T4 sequence: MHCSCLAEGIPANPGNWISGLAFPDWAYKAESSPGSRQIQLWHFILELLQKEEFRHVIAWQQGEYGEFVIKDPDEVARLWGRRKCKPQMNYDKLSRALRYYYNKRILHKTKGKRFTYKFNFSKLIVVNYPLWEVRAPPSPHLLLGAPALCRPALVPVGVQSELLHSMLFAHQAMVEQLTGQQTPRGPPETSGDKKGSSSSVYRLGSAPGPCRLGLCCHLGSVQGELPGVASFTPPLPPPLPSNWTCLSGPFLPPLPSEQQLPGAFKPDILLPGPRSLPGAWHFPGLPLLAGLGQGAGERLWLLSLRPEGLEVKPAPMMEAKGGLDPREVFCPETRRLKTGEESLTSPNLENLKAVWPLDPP
An outline of the steps: as §1

Another assay has as its target T5, ETS2 (Homo sapiens, UniProt P15036 1-469).
T5 sequence: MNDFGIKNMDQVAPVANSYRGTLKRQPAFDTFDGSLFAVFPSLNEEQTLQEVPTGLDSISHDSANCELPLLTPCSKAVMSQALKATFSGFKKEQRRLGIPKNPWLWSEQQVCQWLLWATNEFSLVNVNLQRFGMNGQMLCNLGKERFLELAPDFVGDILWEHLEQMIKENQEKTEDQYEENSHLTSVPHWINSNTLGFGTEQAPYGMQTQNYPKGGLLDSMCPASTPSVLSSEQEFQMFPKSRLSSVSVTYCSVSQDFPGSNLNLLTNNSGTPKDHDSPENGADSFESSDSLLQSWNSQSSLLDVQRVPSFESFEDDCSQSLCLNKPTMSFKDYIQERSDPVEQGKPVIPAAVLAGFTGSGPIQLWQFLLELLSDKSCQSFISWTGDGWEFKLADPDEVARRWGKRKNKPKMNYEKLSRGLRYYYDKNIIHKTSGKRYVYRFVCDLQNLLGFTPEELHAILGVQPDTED
An outline of the steps:
as §1

A further assay has as its target T6, SPDEF (Homo sapiens, UniProt O95238 1-335).
T6 sequence: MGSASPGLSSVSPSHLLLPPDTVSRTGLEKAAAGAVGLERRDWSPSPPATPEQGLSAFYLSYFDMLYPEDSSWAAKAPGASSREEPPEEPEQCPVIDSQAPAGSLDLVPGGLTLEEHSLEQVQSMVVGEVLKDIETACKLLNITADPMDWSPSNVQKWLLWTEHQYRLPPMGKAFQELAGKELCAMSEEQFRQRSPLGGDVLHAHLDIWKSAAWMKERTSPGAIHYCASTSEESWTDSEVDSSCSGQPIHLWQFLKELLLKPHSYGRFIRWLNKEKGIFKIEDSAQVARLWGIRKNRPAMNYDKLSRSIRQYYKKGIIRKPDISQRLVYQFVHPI
An outline of the steps: as §1

A further assay concerns the target T7, ETV7 (Homo sapiens, UniProt Q9Y603 1-341).
T7 sequence: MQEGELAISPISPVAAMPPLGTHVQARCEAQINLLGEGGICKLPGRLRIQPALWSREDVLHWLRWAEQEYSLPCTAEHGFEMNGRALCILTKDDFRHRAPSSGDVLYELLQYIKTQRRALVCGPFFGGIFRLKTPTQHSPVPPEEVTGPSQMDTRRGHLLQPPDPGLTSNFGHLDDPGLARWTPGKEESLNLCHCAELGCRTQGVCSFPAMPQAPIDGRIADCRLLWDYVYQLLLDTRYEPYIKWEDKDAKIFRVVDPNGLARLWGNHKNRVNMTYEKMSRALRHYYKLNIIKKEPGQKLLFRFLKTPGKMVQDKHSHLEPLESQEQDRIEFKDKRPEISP
Summed up: as §1

For another assay, the target named is T8, ETV3 (Homo sapiens, UniProt P41162-2 1-143).
T8 sequence: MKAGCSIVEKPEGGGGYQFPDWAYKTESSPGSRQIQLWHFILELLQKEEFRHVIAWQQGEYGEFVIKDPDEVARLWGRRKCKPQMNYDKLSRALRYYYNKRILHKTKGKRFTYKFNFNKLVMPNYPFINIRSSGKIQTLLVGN
An outline of the steps: as §1

Another assay concerns the target ETV6 (Homo sapiens, UniProt P41212 1-452). Summed up:
as §1

ETV6, sequence (P41212 whole entry): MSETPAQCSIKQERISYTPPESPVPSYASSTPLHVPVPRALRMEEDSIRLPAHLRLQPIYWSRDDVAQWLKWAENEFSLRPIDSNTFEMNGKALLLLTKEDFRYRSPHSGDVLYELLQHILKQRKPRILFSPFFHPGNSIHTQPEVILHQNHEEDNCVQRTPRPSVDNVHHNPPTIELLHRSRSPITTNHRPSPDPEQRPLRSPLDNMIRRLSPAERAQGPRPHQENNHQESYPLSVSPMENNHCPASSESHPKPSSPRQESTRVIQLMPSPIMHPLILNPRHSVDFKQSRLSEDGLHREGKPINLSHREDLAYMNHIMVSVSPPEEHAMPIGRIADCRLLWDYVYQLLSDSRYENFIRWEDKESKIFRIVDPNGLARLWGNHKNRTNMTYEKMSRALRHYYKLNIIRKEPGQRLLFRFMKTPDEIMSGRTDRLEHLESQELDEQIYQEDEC
ETV1, sequence (P50549 whole entry): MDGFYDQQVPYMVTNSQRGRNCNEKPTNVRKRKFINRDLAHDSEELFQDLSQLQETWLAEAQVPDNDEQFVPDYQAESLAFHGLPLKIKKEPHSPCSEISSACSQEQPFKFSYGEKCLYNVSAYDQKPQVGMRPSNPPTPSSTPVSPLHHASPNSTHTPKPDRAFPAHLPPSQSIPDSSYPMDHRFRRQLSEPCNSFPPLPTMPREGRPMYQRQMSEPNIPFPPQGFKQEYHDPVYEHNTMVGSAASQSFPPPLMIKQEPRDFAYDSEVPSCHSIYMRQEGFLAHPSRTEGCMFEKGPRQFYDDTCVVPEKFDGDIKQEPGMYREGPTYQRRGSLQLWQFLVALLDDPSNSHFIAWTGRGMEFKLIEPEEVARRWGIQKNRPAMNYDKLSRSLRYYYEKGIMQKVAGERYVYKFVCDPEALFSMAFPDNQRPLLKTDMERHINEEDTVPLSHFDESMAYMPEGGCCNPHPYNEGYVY

As for CAAACA, the binding signal with ELK4 was 1.13 fold enrichment (6-mer frequency, TF over GST control); with ELF3, 1.21 fold enrichment (6-mer frequency, TF over GST control); with ETV1 it was 1.09 fold enrichment (6-mer frequency, TF over GST control); with ERF, 1.08 fold enrichment (6-mer frequency, TF over GST control); in the assay with ETV3L it was 1.12 fold enrichment (6-mer frequency, TF over GST control); with ETS2, 1.16 fold enrichment (6-mer frequency, TF over GST control). Further, the binding signal with SPDEF is 1.12 fold enrichment (6-mer frequency, TF over GST control); with ETV7 it was 1.07 fold enrichment (6-mer frequency, TF over GST control); in the assay with ETV3, 1.13 fold enrichment (6-mer frequency, TF over GST control); with ETV6, 1.1 fold enrichment (6-mer frequency, TF over GST control).
